# Results taken from the supplement of paper PMC12282887.
# ± gives the standard deviation of the averaged measurements.
# Experiments:
# Test in all cases: promoter activity interaction Z-score (Lux/OD deviation from empty-vector control); higher = stronger promoter induction by the compound
# [1] = system: E. coli BW25113 acrABp lux reporter
# Method in brief: (§1)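 OD600 and luminescence of E. coli BW25113 reporter cultures (40 µl LB Lennox, 384-well plates, 37°C) were measured every 30 min for 12 h. Integration ran over 0–8 h for wild type or 1–9 h for deletion strains, and wells with growth below 10% of the median were dropped. The score is the Z-transformed residual of growth-normalised luminescence fitted against a control.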
# [2] = system: E. coli BW25113 micFp lux reporter
# Method in brief: as §1
# [3] = system: E. coli BW25113 ompFp lux reporter
# Method in brief: as §1
# [4] = system: E. coli BW25113 robp lux reporter
# Method in brief: as §1
# [5] = system: E. coli BW25113 soxSp lux reporter
# Method in brief: as §1
# [6] = system: E. coli BW25113 tolCp lux reporter
# Method in brief: as §1
# [7] = 12.9 µg/ml, genetic background: wild type
# [8] = 12.9 µg/ml, genetic background: ΔmarA
# [9] = 12.9 µg/ml, genetic background: Δrob
# [10] = 12.9 µg/ml, genetic background: ΔsoxS
# [11] = 25.8 µg/ml, genetic background: wild type
# [12] = 25.8 µg/ml, genetic background: ΔmarA
# [13] = 25.8 µg/ml, genetic background: Δrob
# [14] = 25.8 µg/ml, genetic background: ΔsoxS
# [15] = 51.6 µg/ml, genetic background: wild type
# [16] = 51.6 µg/ml, genetic background: ΔmarA
# [17] = 51.6 µg/ml, genetic background: Δrob
# [18] = 51.6 µg/ml, genetic background: ΔsoxS
# [19] = 103.1 µg/ml, genetic background: wild type
# [20] = 103.1 µg/ml, genetic background: ΔmarA
# [21] = 103.1 µg/ml, genetic background: Δrob
# [22] = 103.1 µg/ml, genetic background: ΔsoxS
smiles,measurement,setting,value
CC(C)Cc1ccc(C(C)C(=O)O)cc1 (stereo unspecified) [Ibuprofen],promoter activity interaction Z-score,[1]; [7],0.434 ± 0.3
same,promoter activity interaction Z-score,[1]; [8],-0.569 ± 0.69
same,promoter activity interaction Z-score,[1]; [9],0.0303 ± 0.11
same,promoter activity interaction Z-score,[1]; [10],0.455 ± 0.63
same,promoter activity interaction Z-score,[1]; [11],0.485 ± 0.088
same,promoter activity interaction Z-score,[1]; [12],0.667 ± 0.1
same,promoter activity interaction Z-score,[1]; [13],-0.156 ± 0.0041
same,promoter activity interaction Z-score,[1]; [14],-0.0442 ± 0.022
same,promoter activity interaction Z-score,[1]; [15],0.366 ± 0.24
same,promoter activity interaction Z-score,[1]; [16],-0.62 ± 0.53
same,promoter activity interaction Z-score,[1]; [17],0.236 ± 0.13
same,promoter activity interaction Z-score,[1]; [18],0.0533 ± 0.45
same,promoter activity interaction Z-score,[1]; [19],0.11 ± 0.073
same,promoter activity interaction Z-score,[1]; [20],2.18 ± 0.32
same,promoter activity interaction Z-score,[1]; [21],-0.393 ± 0.093
same,promoter activity interaction Z-score,[1]; [22],-0.205 ± 0.13
same,promoter activity interaction Z-score,[2]; [7],0.145 ± 0.18
same,promoter activity interaction Z-score,[2]; [8],-0.00146 ± 0.055
same,promoter activity interaction Z-score,[2]; [9],-0.209 ± 0.0032
same,promoter activity interaction Z-score,[2]; [10],0.214 ± 0.16
same,promoter activity interaction Z-score,[2]; [11],0.384 ± 0.26
same,promoter activity interaction Z-score,[2]; [12],0.0835 ± 0.1
same,promoter activity interaction Z-score,[2]; [13],-0.0551 ± 0.11
same,promoter activity interaction Z-score,[2]; [14],0.0794 ± 0.022
same,promoter activity interaction Z-score,[2]; [15],-0.0155 ± 0.081
same,promoter activity interaction Z-score,[2]; [16],0.0304 ± 0.18
same,promoter activity interaction Z-score,[2]; [17],-0.00979 ± 0.056
same,promoter activity interaction Z-score,[2]; [18],0.259 ± 0.28
same,promoter activity interaction Z-score,[2]; [19],0.239 ± 0.31
same,promoter activity interaction Z-score,[2]; [20],-0.0514 ± 0.092
same,promoter activity interaction Z-score,[2]; [21],-0.0741 ± 0.16
same,promoter activity interaction Z-score,[2]; [22],0.193 ± 0.12
same,promoter activity interaction Z-score,[3]; [7],0.335 ± 0.31
same,promoter activity interaction Z-score,[3]; [8],0.335 ± 0.075
same,promoter activity interaction Z-score,[3]; [9],-0.132 ± 0.56
same,promoter activity interaction Z-score,[3]; [10],0.513 ± 0.44
same,promoter activity interaction Z-score,[3]; [11],0.726 ± 0.49
same,promoter activity interaction Z-score,[3]; [12],1.13 ± 1.1
same,promoter activity interaction Z-score,[3]; [13],0.704 ± 0.75
same,promoter activity interaction Z-score,[3]; [14],-0.184 ± 0.45
same,promoter activity interaction Z-score,[3]; [15],0.353 ± 0.34
same,promoter activity interaction Z-score,[3]; [16],0.469 ± 0.28
same,promoter activity interaction Z-score,[3]; [17],0.418 ± 0.24
same,promoter activity interaction Z-score,[3]; [18],0.0995 ± 0.085
same,promoter activity interaction Z-score,[3]; [19],0.349 ± 0.46
same,promoter activity interaction Z-score,[3]; [20],1.78 ± 0.81
same,promoter activity interaction Z-score,[3]; [21],0.954 ± 1.3
same,promoter activity interaction Z-score,[3]; [22],-0.0643 ± 0.52
same,promoter activity interaction Z-score,[4]; [7],0.839 ± 0.9
same,promoter activity interaction Z-score,[4]; [8],0.214 ± 0.091
same,promoter activity interaction Z-score,[4]; [9],0.6 ± 0.66
same,promoter activity interaction Z-score,[4]; [10],0.59 ± 0.11
same,promoter activity interaction Z-score,[4]; [11],1.19 ± 0.31
same,promoter activity interaction Z-score,[4]; [12],2.36 ± 0.11
same,promoter activity interaction Z-score,[4]; [13],0.557 ± 0.45
same,promoter activity interaction Z-score,[4]; [14],-0.577 ± 0.45
same,promoter activity interaction Z-score,[4]; [15],0.25 ± 0.22
same,promoter activity interaction Z-score,[4]; [16],-0.675 ± 0.18
same,promoter activity interaction Z-score,[4]; [17],0.24 ± 0.11
same,promoter activity interaction Z-score,[4]; [18],-0.0538 ± 0.089
same,promoter activity interaction Z-score,[4]; [19],0.337 ± 0.38
same,promoter activity interaction Z-score,[4]; [20],0.9946 ± 0.0074
same,promoter activity interaction Z-score,[4]; [21],0.346 ± 0.75
same,promoter activity interaction Z-score,[4]; [22],0.183 ± 1.1
same,promoter activity interaction Z-score,[5]; [7],0.233 ± 0.39
same,promoter activity interaction Z-score,[5]; [8],-0.0514 ± 0.082
same,promoter activity interaction Z-score,[5]; [9],-0.201 ± 0.088
same,promoter activity interaction Z-score,[5]; [10],0.159 ± 0.065
same,promoter activity interaction Z-score,[5]; [11],0.503 ± 0.48
same,promoter activity interaction Z-score,[5]; [12],0.0892 ± 0.08
same,promoter activity interaction Z-score,[5]; [13],-0.0188 ± 0.046
same,promoter activity interaction Z-score,[5]; [14],-0.109 ± 0.058
same,promoter activity interaction Z-score,[5]; [15],0.0184 ± 0.19
same,promoter activity interaction Z-score,[5]; [16],-0.0994 ± 0.11
same,promoter activity interaction Z-score,[5]; [17],0.111 ± 0.19
same,promoter activity interaction Z-score,[5]; [18],-0.0346 ± 0.014
same,promoter activity interaction Z-score,[5]; [19],-0.0139 ± 0.16
same,promoter activity interaction Z-score,[5]; [20],-0.0609 ± 0.081
same,promoter activity interaction Z-score,[5]; [21],-0.164 ± 0.23
same,promoter activity interaction Z-score,[5]; [22],-0.245 ± 0.15
same,promoter activity interaction Z-score,[6]; [7],-0.813 ± 0.87
same,promoter activity interaction Z-score,[6]; [8],0.0288 ± 1.6
same,promoter activity interaction Z-score,[6]; [9],-0.78 ± 0.64
same,promoter activity interaction Z-score,[6]; [10],-0.147 ± 0.44
same,promoter activity interaction Z-score,[6]; [11],0.563 ± 0.048
same,promoter activity interaction Z-score,[6]; [12],0.78 ± 1.2
same,promoter activity interaction Z-score,[6]; [13],-0.284 ± 1.6
same,promoter activity interaction Z-score,[6]; [14],-0.361 ± 0.24
same,promoter activity interaction Z-score,[6]; [15],-0.451 ± 0.093
same,promoter activity interaction Z-score,[6]; [16],-0.139 ± 0.2
same,promoter activity interaction Z-score,[6]; [17],0.442 ± 1.5
same,promoter activity interaction Z-score,[6]; [18],-0.22 ± 0.31
same,promoter activity interaction Z-score,[6]; [19],0.199 ± 1.1
same,promoter activity interaction Z-score,[6]; [20],0.757 ± 1.8
same,promoter activity interaction Z-score,[6]; [21],-0.377 ± 0.11
same,promoter activity interaction Z-score,[6]; [22],-0.341 ± 0.63
